Screens from PubChem.
A340 absorber = compound light absorbance at 340 nm, profiling panel, artefact control, biochemical, MLSMR library, data from PS, PMK, MK assays; compound absorbance at 340 nm, fold over control; 65,000 tested, under 10 active; fold change at 10 µM; AID 708, 2007;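 active means at 10 µM dose, initial 340 nm absorbance at least 2 fold that of control wells; inactive means change under 2 fold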;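 further: initial absorbance extrapolated from kinetic A340 decline of NADH oxidation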
DUSP1 inh = MKP-1 phosphatase inhibitors, primary screen, biochemical, in vitro | recombinant MKP-1, OMFP hydrolysis fluorescence | Dual specificity protein phosphatase 1 (Homo sapiens), P28562 | inhibition, %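 (compounds tested at a single concentration somewhere between 10 and 100 µM)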 | 65,000 compounds, 0.15% hits;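 active means inhibition above about 50%, limit read from the data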;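 further: 0% = DMSO max control wells and 100% = wells with enzyme stopped by NaOH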
Target sequence (P28562 whole entry, looked up): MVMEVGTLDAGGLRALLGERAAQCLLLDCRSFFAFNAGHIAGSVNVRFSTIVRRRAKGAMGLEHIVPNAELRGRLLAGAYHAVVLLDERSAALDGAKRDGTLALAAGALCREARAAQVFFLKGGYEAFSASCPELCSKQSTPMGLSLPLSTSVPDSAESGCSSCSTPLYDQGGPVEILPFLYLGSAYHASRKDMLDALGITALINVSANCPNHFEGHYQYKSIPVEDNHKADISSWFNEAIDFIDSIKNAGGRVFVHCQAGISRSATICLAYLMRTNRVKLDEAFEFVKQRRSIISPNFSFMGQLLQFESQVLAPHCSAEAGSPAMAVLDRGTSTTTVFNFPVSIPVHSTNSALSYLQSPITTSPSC
Cdc25B inh = inhibitors of Cdc25B phosphatase catalytic domain, primary screen, biochemical, OMFP fluorescence. recombinant Cdc25B, OMFP fluorescence Ex485/Em525. inhibition, %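 (compounds tested at 10 µM final in the well)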. 65,000 compounds, 0.1% hits; in the data active means inhibition above about 50%
Hsp90 block = tumor Hsp90 inhibitors, primary screen, cell lysate, fluorescence polarization, NCI-N417 lysate; Heat shock protein HSP 90-alpha (Homo sapiens), P07900; Cy3B-geldanamycin FP displacement; inhibition, % at 30 µM; 64,000 compounds, 0.35% hits; AID 429, 2006;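 active means inhibition above 50%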;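 further: 0% = tracer plus lysate wells and 100% = tracer alone without lysate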
Autofluor 339 = intrinsic fluorescence of library compounds, ex339/em460 – biochemical, MLSMR library, data from DPM-DC assay, artefact control, profiling panel | compound autofluorescence, ex339/em460 nm, NADH buffer; active compounds read high; 1 = no-compound wells, NADH background | AID 709, 2007 | fluorescence fold increase at 10 µM | 65,000 compounds, 5.5% hits;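 active means at 10 µM, mean starting fluorescence two-fold or more over control wells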;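 further: signal is the first read of a kinetic run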
NADH enzymes = inhibitors of PK/LDH coupling enzymes, profiling panel, artefact control, biochemical, MLSMR library; IC50, µM (doses to about 10 µM), for the others: at the highest dose inhibition; coupled PK/LDH NADH assays, four targets; 65,000 compounds, 0.02% hits;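 active means single-dose screening hits from any of four coupled enzyme assays that gave an IC50 when retested across doses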;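 further: the DPM-DC format reads NADH fluorescence rather than 340 nm absorbance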
The depositor's hits bear a star; x = not tested or not shown. Shown are actives, neighbours in structure and some others; about 5.7% of the full set was active somewhere.

SMILES | A340 absorber | DUSP1 inh | Cdc25B inh | Hsp90 block | Autofluor 339 | NADH enzymes
COc1ccc(NC(=O)CSc2nc3ccccc3c(=O)n2CCNC(C)=O)cc1 | 1 | 26 | -11 | -3 | 1 | 6%
CN1CC=C2C(C#N)=C(N)C(C#N)(C#N)[C@H](c3cccc(Cl)c3)C2C1 (some centres not stated) | 1 | 0 | -16 | -10 | 1.4 | 4%
CCOC(=O)c1cnc2c(C(=O)OC)cccc2c1NCc1ccco1 | 1.1 | -6 | -4 | -19 | 3.4* | 6%
O=C(CN1C2=NCCN2c2ccccc21)C12CC3CC(CC(C3)C1)C2 | 1 | -20 | -8 | -4 | 1.1 | 4%
CCN(CC)S(=O)(=O)c1ccc(NC(=O)C(OC)c2ccccc2)cc1 (configuration not stated) | 1 | 8 | -4 | -5 | 1.1 | 3%
CCOC(=O)c1nc(N2CCN(C(=O)OCC)CC2)c2c3c(sc2n1)CCCC3 | 1.1 | -21 | -16 | 5 | 3.7* | 6%
O=C(CN1CCN(S(=O)(=O)c2cc(Cl)ccc2Cl)CC1)Nc1ccc2c(c1)OCCO2 | 1 | 20 | -6 | 0 | 1.2 | 4%
COCCCNc1oc(-c2ccccc2F)nc1C#N | 1.1 | 7 | -16 | -1 | 2.1* | 2%
Cc1occc1-c1nnc2sc(-c3ccc(-c4ccc(Cl)cc4)o3)nn12 | 1 | 20 | 0 | -5 | 2.1* | 7%
CCOC(=O)c1ccc2ncc(C(=O)OCC)c(NCCCN3CCOCC3)c2c1 | 1.1 | 13 | -8 | -3 | 1.6 | 12%
CCCCn1c(SCC(=O)NCc2ccccc2)nc2ccc(N3CCOCC3)cc2c1=O | 1 | -6 | 4 | 0 | 2.2* | 5%
Cc1ccc(CSc2nc3c(c(=O)[nH]2)C(c2ccncc2)C2=C(CCCC2=O)N3)cc1 (configuration not stated) | 1 | 41 | 1 | -4 | 2.4* | 5%
COc1ccc(N(CC(=O)Nc2ccc(C)cn2)S(=O)(=O)c2c(C)noc2C)cc1 | 0.99 | 6 | 7 | -1 | 1.1 | 8%
Cc1ccc2[nH]c(=O)c(-c3noc(C(C)C)n3)cc2c1 | 1.1 | 4 | 4 | -6 | 2.2* | 2%
O=C1Nc2ccc(S(=O)(=O)NCc3ccco3)c3cccc1c23 | 1.1 | 15 | 5 | 42 | 2.2* | 1%
Cc1cccc(CNC(=O)c2ccccc2N)c1 | 1.1 | -3 | -10 | -2 | 3.6* | 5%
N#Cc1nc(-c2ccco2)oc1NCCCn1ccnc1 | 1.1 | -13 | -8 | 0 | 4* | 16%
CCc1c(C)c2ccc(O)c(CN(C)C)c2oc1=O | 1.2 | -2 | -7 | 0 | 2.3* | 6%
CC(C)C(NS(=O)(=O)c1ccc2c3c(cccc13)C(=O)N2)C(=O)O (configuration not stated) | 1.1 | -5 | -4 | -4 | 2.2* | 1%
COc1cccc(-c2ccc(-c3noc(-c4ccccc4F)n3)c(OC)n2)c1 | 1.2 | 26 | -9 | -4 | 3.8* | 0%
Cc1nc2c(C(=O)N3CCN(c4ccccn4)CC3)cnn2c(C)c1Cc1cccc(Cl)c1 | 1 | 25 | -15 | -1 | 1.3 | 4%
Cn1c(=O)c2c(nc(SCCN3CCCCC3)n2Cc2ccccc2)n(C)c1=O | 1.1 | -4 | 1 | -4 | 1.1 | 3%
Cc1nnc(NC(=O)C2CCCO2)s1 (configuration not stated) | 1 | -4 | 5 | -12 | 1 | 2%
CC(=O)c1c(C)oc(C)c1CSCc1ccc(C(=O)O)o1 | 1 | 18 | 2 | -4 | 1.1 | 10%
Fc1ccc2[nH]c3c(N4CCN(C5CCCCC5)CC4)ncnc3c2c1 | 1.1 | 20 | 11 | -2 | 2.3* | 3%
SMILES | A340 absorber | DUSP1 inh | Cdc25B inh | Hsp90 block | Autofluor 339 | NADH enzymes
Cc1cccc(NC(=O)CSc2nnc(-c3ccc(S(=O)(=O)N4CCCC4)cc3)o2)c1 | 1 | -36 | 4 | 3 | 1.1 | 4%
COc1cc(OC)c(NC(=O)CCc2nc(-c3cccs3)no2)cc1Cl | 0.99 | 8 | 2 | 1 | 1.1 | 6%
CCOc1ccc(C(=O)NCCCN(CC)CC)cc1 | 1 | 1 | -4 | -2 | 1.1 | 3%
Cn1c2ccccc2c2c(C(=O)NCC3CCCO3)cn(C3CCCC3)c(=O)c21 (configuration not stated) | 1.1 | -3 | -1 | -6 | 2.1* | 11%
Cc1sc(CO)c(Sc2ccccc2)c1C(=O)O | 0.97 | 1 | -8 | 0 | 1.1 | 5%
CCN(C(=O)c1cccc(F)c1)c1ccccc1C | 1 | 13 | 2 | -6 | 1.1 | 3%
Cc1nc2c(C(=O)O)cnn2c(C)c1Cc1ccccc1F | 1 | -10 | 1 | 0 | 1.6 | 13%
CCc1nc2ccccc2n(CCOCCn2c(=O)c(CC)nc3ccccc32)c1=O | 1 | 31 | 7 | -1 | 1.3 | 2%
Cc1nn(-c2ccccc2)c(Cl)c1C(=O)Nc1nnc(C2CCCC2)s1 | 1 | 2 | 9 | 0 | 1.1 | 5%
CCOc1ccc2nc3sc(C(=O)N4CCN(C)CC4)c(N)c3cc2c1 | 1.1 | -3 | 6 | -8 | 0.89 | 6%
CN(C)C(=O)COc1ccc2cc(-c3ccccc3)c(=O)oc2c1 | 1.1 | -2 | -4 | -3 | 3* | 4%
CC(C)c1nc2oc3c(NCC4CCCO4)ncnc3c2c2c1COC(C)(C)C2 (configuration not stated) | 1 | 31 | 4 | 0 | 3.8* | 11%
CCCCCC(=O)Nc1ccc(S(=O)(=O)Nc2nccnc2OC)cc1 | 1.1 | 14 | 2 | 0 | 1.1 | 6%
CCn1nc(-c2ccccc2)c2nc3ccccc3nc21 | 1.1 | -4 | -1 | -7 | 2.4* | 12%
O=C(CSc1ccc2nnc(-c3ccccc3)n2n1)NCC1CCCO1 (configuration not stated) | 0.99 | 11 | -7 | -3 | 2.2* | 10%
CCC(CC)C(=O)Nc1c2cnn(-c3ccccc3)c2nc(=O)n1-c1ccccc1 | 1 | 2 | -3 | -4 | 2.2* | 8%
